# Experimental data taken from PubChem BioAssay AID652054 (National Center for Advancing Translational Sciences (NCATS), 2013).
# About 9,100 (2.5%) of roughly 360,000 compounds were called active. Inconclusive results (about 4%) are left out. Rule as the data show it: active = max response below about -50%; inconclusive = no clear call, values can overlap the other calls; inactive = above that. The list comes from a sample in which actives are over-represented; it also holds similar structures and randomly drawn compounds.
# Target: D(3) dopamine receptor (Homo sapiens) (UniProt P35462)
# Experiment: qHTS of D3 Dopamine Receptor Antagonist: qHTS
# Settings: D3R cells, DiscoveRx beta-arrestin luminescence, antagonist mode; hits give low values
# Outline: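 Cells expressing the human receptor were seeded at 1500 cells/well, incubated overnight at 37 degrees C in 5% CO2, then exposed to library compounds with dopamine controls for 90 minutes at 37 degrees C before luminescent detection.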
# % is scaled to controls: 0 for no effect and ±100 for the full control effect.
# Sequence of D(3) dopamine receptor (Homo sapiens) (P35462 whole entry, looked up): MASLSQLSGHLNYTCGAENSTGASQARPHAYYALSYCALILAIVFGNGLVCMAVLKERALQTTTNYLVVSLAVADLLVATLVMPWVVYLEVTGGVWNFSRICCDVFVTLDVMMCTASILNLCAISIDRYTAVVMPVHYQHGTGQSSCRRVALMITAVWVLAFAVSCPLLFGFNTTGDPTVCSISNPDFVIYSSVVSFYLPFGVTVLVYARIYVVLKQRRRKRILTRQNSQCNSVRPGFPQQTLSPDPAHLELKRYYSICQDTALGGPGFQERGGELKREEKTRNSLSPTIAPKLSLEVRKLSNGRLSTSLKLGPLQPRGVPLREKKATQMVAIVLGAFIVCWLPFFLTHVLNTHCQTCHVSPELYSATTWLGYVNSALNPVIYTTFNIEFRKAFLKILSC
row,SMILES,"max response, negative = inhibition"
1,O=C(Nc1ccc(Cl)c(C(F)(F)F)c1)C1Cc2c(-c3ccccc3Oc3ccccc3)ccnc2O1 (stereo not given),0% (inactive)
2,C[C@@H]1CN([C@H](C)CO)C(=O)CCCn2nncc2CO[C@@H]1CN(C)S(=O)(=O)c1cccc(C#N)c1,-18.1% (inactive)
3,COCCCNc1ccn2nc(-c3ccc(CC(C)C)cc3)cc2n1,31.5% (inactive)
4,Cc1cccc(NC(=S)NCCN(C2CCCCC2)C2CCCC2)c1,-65.7% (active)
5,COCCSc1nnc(NC(=O)CCS(=O)(=O)Cc2ccccc2)s1,0.795% (inactive)
6,Cc1ccc(S(=O)(=O)N2CC3C(=O)C[C@@H](c4ccccc4Cl)N(S(=O)(=O)c4ccc(C)cc4)C3CC2c2ccccc2)cc1 (stereo not given in full),9.92% (inactive)
7,CCc1ccc(-c2nn(-c3ccccc3)cc2CSC(=N)N)cc1,6.38% (inactive)
8,CC1(Oc2cccc(F)c2)CCN(Cc2ccccc2OC(F)F)C1 (stereo not given),-21.8% (inactive)
9,Cc1cccc(C)c1NC(=O)C(c1ccc(C(F)(F)F)cc1)n1c(=O)c(-c2ccco2)nc2ccccc21 (stereo not given),-12.7% (inactive)
10,CCOC(=O)[C@]12CCCC=C1N(Cc1ccc3c(c1)OCO3)C(=O)[C@H](CC(=O)NCc1cccs1)C2,-6.39% (inactive)
11,COc1ccc(CCNS(=O)(=O)c2cccc([N+](=O)[O-])c2)cc1,-20.3% (inactive)
12,COc1ccc(CC(N)c2csc(NC(=O)Nc3ccc(C(C)C)cc3)n2)cc1 (stereo not given),-12.1% (inactive)
13,O=C(CNC(=O)N1CC(=O)Nc2ccccc21)Nc1ccc(Br)cc1F,0% (inactive)
14,COc1ccc(-c2cc3c(c4c2ccn4C)C2CCC3C2)cn1 (stereo not given),12.4% (inactive)
15,CN1CCN(CCC(=O)N/N=C/C=C2\N(C)c3ccccc3C2(C)C)CC1,-23.3% (inactive)
16,O=C(Nc1ccc2c(c1)OCCO2)C(C1CC1)N1CCC(Cc2ccccc2)CC1 (stereo not given),-73.1% (active)
17,O=C(Nc1ccc(F)cc1F)N1CCCN(CCOc2ccccc2)CC1,-70.2% (active)
18,Cc1ccc(-c2nc(CS(=O)(=O)CC(=O)NCc3ccc4c(c3)OCO4)c(C)o2)cc1,-2.53% (inactive)
19,Cc1ccc(N2C(=O)CC(NCc3ccc4c(c3)OCO4)C2=O)cc1Cl (stereo not given),-53.6% (active)
20,Cc1ccc(N(CC(O)CN2CCCC2)S(=O)(=O)c2ccccc2)cc1 (stereo not given),-57.8% (active)
21,CCOc1ccc(C(=O)Nc2nccs2)cc1[N+](=O)[O-],2.71% (inactive)
22,CCCn1c(N)c(C(=O)CSc2nnc(Cc3cccs3)n2C2CC2)c(=O)[nH]c1=O,31% (inactive)
23,O=C1CCN(CCc2ccccc2)CCN1CCOc1ccccc1,-8.76% (inactive)

row,SMILES,"max response, negative = inhibition"
1,O=C(CN1CCC(O)(c2ccccc2)CC1)Nc1ccc2c(c1)OCCO2,-57.9% (active)
2,CNc1cncc(-c2ccc(NS(C)(=O)=O)cc2)n1,-5.71% (inactive)
3,O=C1c2cccc3cc(Br)cc(c23)C(=O)N1Nc1ccccc1,-62.9% (active)
4,COc1ccccc1N1CCN(c2ccc([N+](=O)[O-])nc2)CC1,5.81% (inactive)
5,CNc1cncc(-c2cccc(C(=O)N3CCOCC3)c2)n1,13.3% (inactive)
6,COCOCCn1cc(CN2CCS(=O)(=O)N(Cc3ccc(-c4ccccc4)cc3)C(CC(C)C)C2=O)nn1 (stereo not given),13% (inactive)
7,O=C(N/N=C/c1ccoc1)c1ccc(Cl)cc1Cl,9.92% (inactive)
8,Cc1ccc(S(=O)(=O)NC(=O)N2CCCC(C)(C)C2)cc1,2.79% (inactive)
9,CCCCN(Cc1ccccc1)C(=O)C1CCN(Cc2sccc2C)CC1,-66.6% (active)
10,O=C(NCc1ccc2c(c1)OCO2)c1cc2c(s1)CS(=O)(=O)C2,-163% (active)
11,COCCCNCCOCCOc1ccc(Cl)cc1Br,-97.1% (active)
12,CC(C)CCNc1nc(N2CCCC2)c2c(c1C#N)CCN(C)C2,-65.7% (active)
13,COc1ccc(C(CNC(=O)c2ccc(OCc3cscn3)cc2)N2CCCC2)cc1 (stereo not given),-19.8% (inactive)
14,CCOC(=O)C1CCN(C(=O)c2ccccc2N(C)S(=O)(=O)c2ccccc2)CC1,-4.73% (inactive)
15,COC(=O)C1=CN(c2c(C)cc(C)cc2C)C(N)=C(C#N)C1c1cccc(F)c1 (stereo not given),2.73% (inactive)
16,Cc1ccc2nc(-c3ccccc3)c(CC3CCCCC3)n2c1,-9.93% (inactive)
17,CCNC(=O)C1(C)CCCN(C(=O)c2ccc3ccccc3n2)C1 (stereo not given),0% (inactive)
18,COc1ccc(Cl)cc1-c1cc(C(=O)Nc2cc(OC)c(OC)c(OC)c2)[nH]n1,106% (inactive)
19,Cc1ccc(C(=O)NC2CCN(C(=O)N3CCOCC3)CC2)cc1,11.7% (inactive)
20,COc1ccc(C(CNC(=O)c2cc3c(s2)CCCC3)N2CCOCC2)cc1 (stereo not given),-51.3% (active)
21,Cc1cc([N+](=O)[O-])c(NC2CCCCC2)c([N+](=O)[O-])c1,-7.91% (inactive)
22,CC(C)c1cccc(C(C)C)c1Nc1cn[nH]c1,157% (inactive)
23,COc1ccc(C(CNC(=O)c2cccc(S(=O)(=O)Nc3ccc(Br)cc3)c2)N(C)C)cc1 (stereo not given),-53.5% (active)

row,SMILES,"max response, negative = inhibition"
1,COc1cccc(C(NC(C)=O)c2nc(-c3cnc4ccccc4c3)cs2)c1 (stereo not given),11.3% (inactive)
2,CN(C)c1ccc(/C=N/Nc2cc(N3CCOCC3)nc(N3CCOCC3)n2)cc1,-13.4% (inactive)
3,Cn1c(=O)[nH]c(=O)c2c1nc(N1CCN(C(c3ccccc3)c3ccccc3)CC1)n2CCO,6.48% (inactive)
4,CN(C)CCNc1ccc(-c2n[nH]c(=O)c3ccccc23)cc1[N+](=O)[O-],-21.7% (inactive)
5,Cc1cccc(C)c1NC(=O)C(c1cccc(F)c1)N1CCN(C)CC1 (stereo not given),-13.2% (inactive)
6,COc1ccc(OCC(=O)NNC(=O)C2CCC2)cc1,-0.824% (inactive)
7,OC[C@@H]1CN(Cc2ccc(Cl)cc2)C[C@H](n2cnc3c(NCc4ccncc4)ncnc32)O1,17.2% (inactive)
8,Cc1ccc(-c2nc(CSCC(=O)NC3CCN(Cc4ccccc4)CC3)c(C)o2)cc1,-76.3% (active)
9,OC[C@@H]1CN(Cc2ccncc2)C[C@H](n2cnc3c(N4CCN(c5ccccc5)CC4)ncnc32)O1,3.87% (inactive)
10,CC(C)(C)Cc1c(C2CCCCC2)nc2ccc(Br)cn12,20.9% (inactive)
11,C#Cc1ccc(NC(=O)C2(C)CCN2C(=O)Cc2ccc(-c3ccccc3)cc2)cc1 (stereo not given),4.18% (inactive)
12,FC(F)(F)c1cccc(-c2nc3ccccc3n2C(c2ccccc2)c2nc3ccccc3[nH]2)c1 (stereo not given),7.98% (inactive)
13,C=CCC[C@H](CCCCC)OC(=O)/C=C/[C@H](O)[C@@H](O)C[C@@H](O)CC=C,-8.69% (inactive)
14,O=C(CN1CCN(Cc2ccccc2)CC1)NC(c1ccccc1)c1ccccc1,-9.3% (inactive)
15,C[C@@H]1CC2=C(C(=O)OC(C)(C)O2)[C@@H](C2CC2)O1,20% (inactive)
16,S=C(NN=Cc1ccccn1)Nc1ccccn1,-27% (inactive)
17,O=C(NCc1ccc(F)cc1)c1cc(C2CCCCN2C(=O)c2ccccn2)on1 (stereo not given),-10.1% (inactive)
18,CCOC(=O)[C@]12CCCC=C1N(CCC1=CCCCC1)C(=O)[C@H](CC(=O)N1CCN(C(=O)c3ccco3)CC1)C2,0% (inactive)
19,Cc1ccc2c(c1)C1CN(C)CCC1N2S(=O)(=O)c1ccc(Oc2ccc([N+](=O)[O-])cc2)cc1 (stereo not given),-68.7% (active)
20,COC(=O)C[C@H]1C[C@@H]2c3cc(NC(=O)Nc4ccccc4)ccc3O[C@@H]2[C@@H](CO)O1,17.9% (inactive)
21,Cc1ccc(CN2CCN(Cc3cn(C)nc3-c3ccccc3)CC2CCO)o1 (stereo not given),3.14% (inactive)
22,CC1CCN(c2ccc([N+](=O)[O-])c(SCCO)c2)CC1,-51.8% (active)
23,Cc1cccc(C)c1Cn1c(C)c(C(=O)NCc2cccc(Cl)c2)sc1=O,-105% (active)

row,SMILES,"max response, negative = inhibition"
1,COC(=O)c1ccc2nc(-c3cccc(Br)c3)c(Cc3ccccc3C(F)(F)F)n2c1,0% (inactive)
2,O=C(NCCCN1CCOCC1)c1cc(-c2ccc(Cl)cc2)on1,4.36% (inactive)
3,CCOc1ccc(C2/C(=C(/O)c3ccc4c(c3)CC(C)O4)C(=O)C(=O)N2CCCn2ccnc2)cc1 (stereo not given),-12.2% (inactive)
4,Clc1ccc(-n2nnnc2CN2CCCCC2)cc1Cl,-19.7% (inactive)
5,O=C(COc1ccc(S(=O)(=O)N2CCCC2)cc1[N+](=O)[O-])N1CCCCC1,-6.05% (inactive)
6,COc1ccc([C@H]2N[C@]3(CCCN(CC4CCCCC4)C3=O)[C@H]3C(=O)N(C)C(=O)[C@@H]23)cc1,-3.44% (inactive)
7,COc1ccc2c(-c3ccccc3)cc(SCC(=O)N(C)C3CCS(=O)(=O)C3)nc2c1 (stereo not given),0.687% (inactive)
8,COc1ccc([C@@H]2[C@@H]3C(=O)N(C(C)(C)C)C(=O)[C@@H]3[C@]3(Cc4ccccc4)C(=O)N(c4cccc(Br)c4)C(=O)N23)cc1,8.03% (inactive)
9,COc1cccc(-c2cc3nc(NCCOc4ccccc4Cl)n(C)c(=O)c3s2)c1,18.3% (inactive)
10,CCNC(=O)C1(C)CCCN(C(=O)c2c(C)noc2C)C1 (stereo not given),0% (inactive)
11,O=S(=O)(c1ccc(Br)cc1)c1nc(-c2ccccc2)oc1N1CCOCC1,-1.47% (inactive)
12,CC1(C(=O)NS(=O)(=O)c2ccc3ccccc3c2)CCN1C(=O)C1(c2ccc(Cl)cc2)CCC1 (stereo not given),-21.3% (inactive)
13,Cc1cccc(CN2CCN(C3CN(Cc4cn(Cc5ccccc5F)nn4)S(=O)(=O)C3)CC2)c1 (stereo not given),6.92% (inactive)
14,CCS(=O)(=O)c1ccc(O)c(NC(=O)COc2ccc(Cl)cc2)c1,0.528% (inactive)
15,CN(C(=O)CN1CCN(c2cc(-c3ccc(OCc4ccccc4)cc3)ncn2)CC1)c1ccccc1,49% (inactive)
16,CCN(CC)CCCNC(=O)c1cc2c(=O)[nH]c3ccc(C)cc3c2s1,-89.2% (active)
17,COc1ccc(-c2coc3c(C(=O)NC(C)C)cccc23)c(C)c1,71.6% (inactive)
18,CC1CC(NC(=S)N(C)C)CC(C)(C)C1 (stereo not given),-2.04% (inactive)
19,CCOC(=O)N1C(=O)C[C@](Sc2ccc(C)cc2)(C(=O)OC)[C@H]1c1ccccc1,28.6% (inactive)
20,CC1(C(=O)Nc2cccnc2)Cc2c(-c3ccccc3)ccnc2O1 (stereo not given),25.1% (inactive)
21,C[C@H](NS(=O)(=O)c1ccc(Cl)cc1)C(=O)OCC(=O)N1CCOCC1,-16.5% (inactive)
